From PubChem BioAssay (NCI)
This is part of a sample that, as a whole, favours compounds with a hit. Of some 83,000 tested, about 20% had one in any assay.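 A percent growth of 40 corresponds to 60% growth inhibition; 0 means no net growth; -100 means all cells died. Active threshold: below 10.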 Values without a mark were called inactive. Active and inactive are the calls of the source.

system: T-47D breast; test: NCI-60 one-dose screen, 48 h (100 = growth as untreated, 0 = no growth, -100 = all killed); details: 10 µM unless noted

Row | Structure (SMILES) | growth [%]
1 | Cc1ccc(S(=O)(=O)N(CCC(=O)O)c2ccccc2)cc1 | 100
2 | Nc1ncc(-c2ccc3ncnc(N4CCc5cc(F)c(Cl)cc54)c3c2)cc1C(F)(F)F | 20.4
3 | OC1CSSC1Cn1cnc2c(Nc3ccc(F)c(Cl)c3)ncnc21 (stereo unspecified) | 61.4
4 | COc1cc2c(c(OC)c1OC)C(=O)CC(c1cccc(C(=O)Nc3ccc(Br)cc3)c1)O2 (stereo unspecified) | 20.3

system: BT-549 breast; test: as above; details: 10 µM unless noted

Row | Structure (SMILES) | growth
5 | C=C(C)[C@@H]1CC[C@]2(COC(=O)c3cccnc3)CC[C@]3(C)[C@H](CC[C@@H]4[C@@]5(C)CCCN(C(=O)c6cccnc6)C(C)(C)[C@@H]5CC[C@]43C)[C@@H]12 | 51.9%
6 | C=C1C(=O)O[C@H]2[C@H]1CC/C(CNC(=O)/C=C/c1cc(OC)c(OC)c(OC)c1)=C\CC[C@@]1(C)O[C@@H]21 | -17.8% (active)
7 | O=S(=O)(c1ccc(NCSc2nc3ccccc3s2)cc1)c1ccc(NCSc2nc3ccccc3s2)cc1 | 87.5%
8 | COc1ccc(S(=O)(=O)Oc2ccc(-c3sc4cc(OS(=O)(=O)c5ccc(OC)cc5)ccc4c3C(=O)c3ccc(OCCN4CCCCC4)cc3)cc2)cc1 | 94.1%
9 | Nc1nc(N)c2c(n1)NC(c1cccc(Nc3ccnc4cc(C(F)(F)F)ccc34)c1)CC(c1ccc(Cl)cc1)=N2 (stereo unspecified) | 114%
10 | COC(=O)[C@H]1Cc2c([nH]c3ccccc23)[C@H](c2ccc3c(c2)OCO3)N1 | 99.5%
11 | [2H]C([2H])([2H])Oc1c(F)cccc1/C=C/C(=O)/C=C(O)/C=C/c1cccc(F)c1OC([2H])([2H])[2H] | 97.6%
12 | C=C(C)[C@@H]1CCC[C@]2(C(=O)OC)CC[C@]3(C)[C@@H](CC[C@@H]4[C@@]5(C)CCCNC(C)(C)[C@@H]5CC[C@]43C)[C@@H]12 | 93.9%
13 | O=C(Nc1ncc(Cc2ccccc2)s1)c1ccc2c(c1)OCCO2 | 36.1%
14 | COc1ccc(-c2cc(-c3ccc(Nc4nc(Nc5ccc(Cl)cc5)nc(Nc5ccc(Cl)cc5)n4)cc3)no2)cc1 | 89.8%
15 | CNC(=O)c1cc(Oc2ccc3nc(NC(=O)NC(C)C)sc3c2)ccn1 | 86.5%
16 | O=C1NCCS(=O)(=O)/C1=C\C=C\c1cccc(C(F)(F)F)c1 | 20.2%
17 | NCCNc1ccc([N+](=O)[O-])cc1 | 103%
18 | Clc1ccc2c(NCCCn3cnc4c(N5CCCC5)nc(Cl)nc43)ccnc2c1 | 97.7%
19 | O=C(/C=C/c1ccc(Cl)cc1)c1ccc(Nc2ccnc3cc(Cl)ccc23)cc1 | 145%
20 | Oc1c(Cl)cc(Cl)c2ccc(CN3CCNCC3)nc12 | 82.2%

Row | Structure (SMILES) | growth
21 | O=C1c2ccccc2C(=O)c2cc(Cn3c[n+](Cc4ccc5ccccc5c4)c4ccccc43)ccc21 | 47%
22 | CC(C)(C#N)c1cc(C(=O)Nc2cc(Nc3ncccc3-c3ncnc4nc[nH]c34)ccc2F)cc(C(F)(F)F)c1 | 71%
23 | CC(C)n1cc(C2=C(c3cccc4ccccc34)C(=O)NC2=O)c2cc(Br)ccc21 | 92.6%
24 | O=CN1N=C(c2cccc(Nc3ccncc3)c2)CC1c1ccc2c(c1)OCO2 (stereo unspecified) | 106%
25 | CC(=O)Cc1nsc(NC(=O)c2cc(-c3cc(Cl)ccc3Cl)oc2C)n1 | 102%
26 | O=C(O)COc1ccc(F)cc1 | 119%
27 | CC(Cc1cccc2ccccc12)C(N)=O (stereo unspecified) | 105%
28 | NC(=N\N=C/c1ccc(Cl)cc1Cl)/C(N)=N\N=C/c1ccc(Cl)cc1Cl | 111%
29 | CCOC(=O)CC1C(CNC(=O)NC)OC(n2cnc3c(NC(=O)Nc4ccccc4)ncnc32)C1O[Si](C)(C)C(C)(C)C (stereo unspecified) | 81.6%
30 | CCc1ccc(Cc2cnc(NC(=O)c3cc(C)oc3C)s2)cc1 | 44.8%
31 | CNc1nc2ncc(-c3c(C)noc3C)cc2n1Cc1ccccc1 | 60.2%
32 | CCCCC1=C(Br)C(=O)c2ncccc2C1=O | 94.4%
33 | Cc1ccc2nc(/C=C/c3ccc(N(C)C)cc3)cc(C)c2c1 | 32.3%
34 | CCN(CC)c1ccc(/C=N/NC(=O)c2ccccc2Nc2ccnc(C(F)(F)F)c2)c(O)c1 | 38.5%
35 | COc1cc2ncnc(Nc3ccc(S(=O)(=O)Nc4cc(C)on4)cc3)c2cc1OCCCN1CCOCC1 | 91.6%
36 | COc1ccc(-c2cc(-c3ccc(N(C)C)cc3)nc(NC(=O)c3cccnc3)n2)cc1 | 119%
